Reference: PubChem BioAssay (NCI)
This is part of a sample that, as a whole, favours compounds with a hit. Of some 83,000 tested, about 20% had one in any assay.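 Plates (96-well) were seeded with cells, treated with compound at one concentration, and incubated for 48 hours before percent growth was determined.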 Unmarked numbers belong to inactive results. Activity calls are given as the source filed them. Rule for the calls: active = growth percent below 10; inactive = the rest.

Columns and labels:
Assay in all cases: NCI-60 one-dose screen, 48 h (100 = growth as untreated, 0 = no growth, -100 = all killed)
Conditions in all cases: 10 µM unless noted
[1] = system: DU-145 prostate
[2] = system: K-562 leukemia
[3] = system: MALME-3M melanoma
[4] = system: MDA-MB-231 breast
[5] = system: RXF 393 renal
[6] = system: SF-268 CNS
[7] = system: SF-295 CNS
[8] = system: SF-539 CNS
[9] = system: UACC-257 melanoma
[10] = system: M14 melanoma
[11] = system: HCT-15 colon
[12] = system: HT29 colon
[13] = system: SNB-75 CNS
[14] = system: SNB-19 CNS
[15] = system: U251 CNS
[16] = system: PC-3 prostate
[17] = system: SK-MEL-5 melanoma
[18] = system: UACC-62 melanoma
[19] = system: LOX IMVI melanoma
[20] = system: SK-MEL-28 melanoma

Cc1ccc2c(Cn3cc(CSc4nc5ccccc5o4)nn3)cc(=O)oc2c1
growth [1]: 111%
growth [2]: 98.4%
growth [3]: 104%
growth [4]: 106%
growth [5]: 98.6%
growth [6]: 103%
growth [7]: 110%
growth [8]: 101%
growth [9]: 104%
growth [10]: 114%
growth [11]: 107%
growth [12]: 108%
growth [13]: 105%
growth [14]: 105%
growth [15]: 113%
growth [16]: 104%
growth [17]: 98.8%
growth [18]: 104%
growth [19]: 96.9%
growth [20]: 110%

CCOC(=O)c1ccc(NC(=O)c2nc(-c3cc(OC)c(OC)c(OC)c3)n(-c3ccc(Cl)cc3)n2)cc1
growth [1]: 102%
growth [2]: 85.7%
growth [3]: 91.4%
growth [4]: 69.4%
growth [5]: 86.3%
growth [6]: 84%
growth [7]: 96.9%
growth [8]: 97%
growth [9]: 96.5%
growth [10]: 97.6%
growth [11]: 93.2%
growth [12]: 89.9%
growth [13]: 81%
growth [14]: 88.8%
growth [15]: 93.8%
growth [16]: 77.5%
growth [17]: 63.6%
growth [18]: 77.7%
growth [19]: 91.8%
growth [20]: 95%

CCOC(=O)NC(C)C
growth [1]: 120%
growth [2]: 87.6%
growth [3]: 104%
growth [4]: 112%
growth [5]: 77.4%
growth [6]: 109%
growth [7]: 118%
growth [8]: 95.9%
growth [9]: 95%
growth [10]: 102%
growth [11]: 109%
growth [12]: 107%
growth [13]: 96.8%
growth [14]: 99.3%
growth [15]: 106%
growth [16]: 82%
growth [17]: 103%
growth [18]: 105%
growth [19]: 102%
growth [20]: 119%

CSc1nc2ccccc2cc1/C=[N+](\[O-])c1ccccc1
growth [1]: 87.7%
growth [2]: 15.1%
growth [3]: 46.1%
growth [4]: 46.5%
growth [5]: 83.8%
growth [6]: 56.6%
growth [7]: 86.7%
growth [8]: 19.7%
growth [9]: 90%
growth [10]: 27.6%
growth [11]: 18.7%
growth [12]: 80.2%
growth [13]: 67.3%
growth [14]: 72.9%
growth [15]: 46.2%
growth [16]: 40.9%
growth [17]: 52.5%
growth [18]: 51.5%
growth [19]: 38.1%
growth [20]: 93.8%

CSc1oc(C)nc1[P+](c1ccccc1)(c1ccccc1)c1ccccc1
growth [1]: 57.6%
growth [2]: 31%
growth [3]: 76.1%
growth [4]: 65.4%
growth [5]: 75.9%
growth [6]: 54.8%
growth [7]: 78.3%
growth [8]: 79.6%
growth [9]: 20.5%
growth [10]: 74.9%
growth [11]: 104%
growth [12]: 53.9%
growth [13]: 75.9%
growth [14]: 45%
growth [15]: 42.2%
growth [16]: 52.1%
growth [17]: -9.07% (active)
growth [18]: 47.2%
growth [19]: 28.7%
growth [20]: 61.1%

c1cc2c(ccc3[nH]c(-c4ccc5[nH]ncc5c4)c4c(c32)CCCC4)n1
growth [1]: 66%
growth [2]: 2.93% (active)
growth [3]: 35.9%
growth [4]: 78.4%
growth [5]: 89.3%
growth [6]: 62.3%
growth [7]: 63.6%
growth [8]: 62.9%
growth [9]: 74.9%
growth [10]: 61.9%
growth [11]: 61.6%
growth [12]: 51.7%
growth [13]: 62.1%
growth [14]: 44.5%
growth [15]: 36.8%
growth [16]: 28.4%
growth [17]: 61.7%
growth [18]: 54.6%
growth [19]: 61.5%
growth [20]: 67.3%

N#Cc1nc(-c2ccc(Cl)cc2)oc1S(=O)(=O)N1CCN(c2ccc(F)cc2)CC1
growth [1]: 97.3%
growth [2]: 24.6%
growth [3]: 92.6%
growth [4]: 103%
growth [5]: 109%
growth [6]: 97.6%
growth [7]: 101%
growth [8]: 98.3%
growth [9]: 94.5%
growth [10]: 95%
growth [11]: 54.3%
growth [12]: 88.5%
growth [13]: 94.2%
growth [14]: 96.4%
growth [15]: 94.6%
growth [16]: 96.4%
growth [17]: 96%
growth [18]: 100%
growth [19]: 29.3%
growth [20]: 104%

COc1ccc(/C=N/NC(=O)c2ccc(-n3cc(-c4ccccc4)nn3)cc2)cc1OC
growth [1]: 103%
growth [2]: 93.2%
growth [3]: 77.8%
growth [4]: 103%
growth [5]: 110%
growth [6]: 93.8%
growth [7]: 97.7%
growth [8]: 102%
growth [9]: 103%
growth [10]: 82.5%
growth [11]: 97.6%
growth [12]: 100%
growth [13]: 94%
growth [14]: 107%
growth [15]: 106%
growth [16]: 94%
growth [17]: 89.2%
growth [18]: 76.7%
growth [19]: 94.5%
growth [20]: 88.8%

COc1ccc(-c2ccc(-c3ccc(C(=N)N)cc3)s2)cc1Cl
growth [1]: -87.5% (active)
growth [2]: -36.8% (active)
growth [3]: 57.5%
growth [4]: -60.7% (active)
growth [5]: 60.7%
growth [6]: 20%
growth [7]: -37.5% (active)
growth [8]: -59% (active)
growth [9]: 88.1%
growth [10]: 38.6%
growth [11]: -70.3% (active)
growth [12]: 0.572% (active)
growth [13]: 100%
growth [14]: 24%
growth [15]: -62.4% (active)
growth [16]: -25% (active)
growth [17]: 87.7%
growth [18]: 88.3%
growth [19]: -76.7% (active)
growth [20]: 102%

Cn1c(=O)cc2c3c(c(NCCCO)ccc31)C(=O)c1ccccc1-2
growth [1]: 45.4%
growth [2]: 38.1%
growth [3]: 27.3%
growth [4]: 58.1%
growth [5]: 42.6%
growth [6]: 42.3%
growth [7]: 42.8%
growth [8]: 50%
growth [9]: 64.2%
growth [10]: 55.3%
growth [11]: 39.5%
growth [12]: 23.1%
growth [13]: 39.3%
growth [14]: 47.3%
growth [15]: 37.5%
growth [16]: 45.2%
growth [17]: 40.2%
growth [18]: 40.4%
growth [19]: 26.6%
growth [20]: 71.4%

Cc1cn(-c2cc(NC(=O)c3cccc(C#Cc4cccc5[nH]nc(N)c45)c3)cc(C(F)(F)F)c2)cn1
growth [1]: 57.6%
growth [2]: 3.17% (active)
growth [3]: 12.4%
growth [4]: 16.9%
growth [5]: -6.88% (active)
growth [6]: 53.2%
growth [7]: 27.5%
growth [8]: 6.24% (active)
growth [9]: 41.4%
growth [10]: 7.33% (active)
growth [11]: 25.8%
growth [12]: 18.4%
growth [13]: 48.1%
growth [14]: 55.5%
growth [15]: 43.7%
growth [16]: 20.9%
growth [17]: 34.5%
growth [18]: 5.82% (active)
growth [19]: 7.02% (active)
growth [20]: 23.5%

C#CCOc1ccc2ncnc(Nc3ccc(NC(=O)C=C)cc3)c2c1
growth [1]: -29.8% (active)
growth [2]: -35.7% (active)
growth [3]: -74.4% (active)
growth [4]: -71.7% (active)
growth [5]: -80.6% (active)
growth [6]: 6.18% (active)
growth [7]: 83.2%
growth [8]: -10.4% (active)
growth [9]: -26.3% (active)
growth [10]: -52.4% (active)
growth [11]: -14.8% (active)
growth [12]: -34.9% (active)
growth [13]: 70%
growth [14]: 17.6%
growth [15]: -22.9% (active)
growth [16]: 3.24% (active)
growth [17]: 13.1%
growth [18]: -68.7% (active)
growth [19]: -82.6% (active)
growth [20]: 2.36% (active)

CC1CCN(S(=O)(=O)c2ccc(S(=O)(=O)N3CCCC(c4nc5c(nnn5Cc5cccc(Cl)c5)c(=O)[nH]4)C3)cc2)CC1 (stereo not given)
growth [1]: 59.8%
growth [2]: 20.1%
growth [3]: 46.7%
growth [4]: 73%
growth [5]: 15.8%
growth [6]: 51.9%
growth [7]: 63.6%
growth [8]: 49.7%
growth [9]: 54.2%
growth [10]: 16.9%
growth [11]: 36.1%
growth [12]: 17.1%
growth [13]: 21.6%
growth [14]: 67.6%
growth [15]: 45.1%
growth [16]: 47%
growth [17]: 24.1%
growth [18]: 40.2%
growth [19]: 42.4%
growth [20]: 62%

c1cnc2c(-c3nc4ccc5[nH]ncc5c4c4c3CCCC4)c[nH]c2c1
growth [1]: 27.7%
growth [2]: 21%
growth [3]: 63.8%
growth [4]: 30.7%
growth [5]: 42.7%
growth [6]: 40.4%
growth [7]: 32.1%
growth [8]: 42.9%
growth [9]: 98.3%
growth [10]: 59%
growth [11]: 43.9%
growth [12]: 14.9%
growth [13]: 57.8%
growth [14]: 29.8%
growth [15]: 29.8%
growth [16]: 27.5%
growth [17]: 56.4%
growth [18]: 45.8%
growth [19]: 19.6%
growth [20]: 88.8%

CCCCn1c(=O)[nH]c(N)c([C@@H]2c3c([nH]c(=O)n(CCCC)c3=O)Oc3ccc4ccccc4c32)c1=O
growth [1]: 47.5%
growth [2]: 76.3%
growth [3]: 38.5%
growth [4]: 55.4%
growth [5]: 99.6%
growth [6]: 8.16% (active)
growth [7]: 89.1%
growth [8]: 95.8%
growth [9]: 93%
growth [10]: 31.1%
growth [11]: 6.62% (active)
growth [12]: -44.2% (active)
growth [13]: 87.1%
growth [14]: 64.2%
growth [15]: -20.7% (active)
growth [16]: 24.4%
growth [17]: 67%
growth [18]: 80.1%
growth [19]: -76.2% (active)
growth [20]: 44%
